Experimental data: PubChem BioAssay AID2284386 (EPA ToxCast)
Activity calls are given as the source filed them. The calls were made as follows: active = hit-call score of the fitted dose curve at least 0.9, where 1 is the maximum; inactive = score below 0.9.

biological target: Peroxisome proliferator-activated receptor gamma (Homo sapiens) (UniProt P37231); test: ERF_FR_NR_COA_hPPARG: Eurofins (ERF) Nuclear Receptor (NR) Functional Coactivator Assay for human Peroxisome Proliferator-activated Receptor gamma (PPARg) Agonism, conducted at France lab site
Procedure: ERF_FR_NR_COA_hPPARG is a biochemical, single-readout assay that uses extracted gene-proteins in a cell-free assay. Measurements were taken 2 hours after chemical dosing in a 384-well plate. See PPARgamma Human NHR Functional Agonist Coactivator Assay, Cerep.ERF_FR_NR_COA_hPPARG is an assay component calculated from the ERF_FR_NR_COA_hPPARG assay. It is designed to measure FRET using a type of binding reporter as detected by fluorescence intensity of Rosiglitazone with fluorimetry technology.Data from the assay component ERF_FR_NR_COA_hPPARG was analyzed at the assay endpoint, ERF_FR_NR_COA_hPPARG, in the positive analysis fitting direction relative to DMSO as the negative control and baseline of activity. Using a type of binding reporter, gain-of-signal activity can be used to understand changes in binding as they relate to gene PPARG. To generalize the intended target to other relatable targets, this assay endpoint is annotated to the nuclear receptor intended target family, where the subfamily is non-steroidal.
Test compound and/or vehicle is incubated with the 2 nM receptors and coactivator peptide for 180 minutes at room temperature. Determination of the amount of complex formed is read spectrofluorimetrically (excitation: 337 nm, emission: 520/490 nm). Test compound-induced increase fluorescence by 50 percent or more (>/=50%) relative to 1 uM GW1929 response indicates possible PPARgamma receptor agonist activity. Test compound-induced inhibition of 5 nM GW1929-induced fluorescence response by 50 percent or more (>/=50%) indicates receptor antagonist activity.

Peroxisome proliferator-activated receptor gamma (Homo sapiens), sequence (P37231 whole entry, looked up): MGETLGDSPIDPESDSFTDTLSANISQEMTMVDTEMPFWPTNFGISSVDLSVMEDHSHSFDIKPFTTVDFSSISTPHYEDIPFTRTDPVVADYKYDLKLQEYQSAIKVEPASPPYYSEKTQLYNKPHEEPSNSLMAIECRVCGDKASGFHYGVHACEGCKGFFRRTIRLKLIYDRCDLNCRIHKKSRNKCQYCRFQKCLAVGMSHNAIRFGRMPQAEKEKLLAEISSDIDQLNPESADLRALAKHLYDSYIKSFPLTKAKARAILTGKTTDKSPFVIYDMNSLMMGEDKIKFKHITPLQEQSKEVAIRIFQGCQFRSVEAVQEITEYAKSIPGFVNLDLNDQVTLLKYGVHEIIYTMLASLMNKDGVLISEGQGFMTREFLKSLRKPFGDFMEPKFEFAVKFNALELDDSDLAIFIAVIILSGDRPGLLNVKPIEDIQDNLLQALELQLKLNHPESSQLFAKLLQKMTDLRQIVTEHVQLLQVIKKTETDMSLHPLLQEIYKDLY

outcome, inactive:
O=C(O)CCC(F)(F)C(F)(F)C(F)(F)F
NC(=O)c1nc(-c2cccc(-c3cc(F)ccc3OCC(F)(F)C(F)(F)F)c2)n[nH]1
O=C(CC(=O)C(F)(F)C(F)(F)C(F)(F)F)c1cccs1
